Here are results for 40 molecules from PubChem BioAssay (Tox21).

SMILES strings stand for the structures. Inconclusive results are not listed. Active and inactive are the calls of the source. Calls come from the whole dose curve.

Chain of Peroxisome proliferator-activated receptor gamma (Homo sapiens) (P37231 whole entry, looked up): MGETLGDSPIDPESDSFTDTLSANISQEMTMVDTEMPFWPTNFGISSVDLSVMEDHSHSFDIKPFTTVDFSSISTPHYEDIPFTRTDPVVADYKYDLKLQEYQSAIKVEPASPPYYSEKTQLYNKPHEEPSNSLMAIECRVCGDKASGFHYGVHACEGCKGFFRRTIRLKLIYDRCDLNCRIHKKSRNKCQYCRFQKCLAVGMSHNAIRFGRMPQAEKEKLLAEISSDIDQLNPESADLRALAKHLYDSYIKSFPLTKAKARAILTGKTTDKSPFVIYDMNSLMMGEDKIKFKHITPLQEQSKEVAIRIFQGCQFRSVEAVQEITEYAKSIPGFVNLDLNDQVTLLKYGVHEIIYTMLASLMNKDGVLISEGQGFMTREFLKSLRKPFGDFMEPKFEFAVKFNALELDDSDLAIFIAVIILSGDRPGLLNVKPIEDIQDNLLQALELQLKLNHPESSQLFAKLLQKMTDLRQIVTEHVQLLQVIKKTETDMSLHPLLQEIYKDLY

This assay concerns the target Peroxisome proliferator-activated receptor gamma (Homo sapiens) (UniProt P37231). The experiment in a line: qHTS assay to identify small molecule antagonists of the peroxisome proliferator-activated receptor gamma (PPARg) signaling pathway (AID 743191). Note: nearly all actives have a fitted effect of over 30% in size. To be noted: HEK293H PPARg-UAS-bla, beta-lactamase ratio, antagonist, 17 h; series mostly up to 62.6 µM. An excerpt: U.S. Tox21 Program National Center for Advancing Translational Sciences [NCATS] NIH Chemical Genomics Center [NCGC] U.S. Environmental Protection Agency [EPA] National Institutes of Environmental Health Sciences [NIEHS] National Toxicology Program [NTP] U.S. Food and Drug Administration [FDA] Tox21 Assay Overview: The peroxisome proliferator-activated receptors (PPARs) are lipid-activated transcription factors of the nuclear receptor superfamily with three distinct subtypes namely PPAR alpha, PPAR delta (also called PPAR beta) and PPAR gamma (PPARg). All these subtypes heterodimerize with Retinoid X receptor (RXR) and these heterodimers regulate transcription of various genes. PPAR-gamma receptor (glitazone receptor) is involved in the regulation of glucose and lipid metabolism. To identify the compounds that inhibit PPAR-gamma signaling, GeneBLAzer PPAR gamma UAS-bla HEK293H cell line (Invitrogen, Carlsbad, CA, USA) containing a beta-lactamase reporter gene under control of an Upstream Activator Sequence (UAS) was used to screen the Tox21 compound library.
Tox21 Assay Protocol Summary: PPARg-bla cells were dispensed at 3000 cells/6uL/well in 1536-well black wall/clear bottom plates using a Multidrop Combi (Thermo Fisher Scientific, Waltham, MA) dispenser. After the assay plates were incubated at 37C and 5% CO2 for 5 h, 23 nL of compounds dissolved in DMSO, positive controls or DMSO only was transferred to the assay plate by a Pintool station (Kalypsys, San Diego, CA). The assay plates were incubated at 37C for 17 h. After 1 uL of LiveBLAzerTM B/G FRET substrate was added using a Bioraptr Flying Reagent Dispenser (FRD) workstation (Beckman Coulter, Indianapolis, IN, USA), the plates were incubated at room temperature for 1 h, and fluorescence intensity was measured by an Envision plate reader (PerkinElmer, Shelton, CT).
`O=C(O)c1cc(C(=O)O)cc(S(=O)(=O)O)c1`: the outcome was inactive.
As to `O=S(=O)(O)c1ccc2ccccc2c1`, the result was inactive.
Under `O=C(O)c1cc(=O)c2c(OCC(O)COc3cccc4oc(C(=O)O)cc(=O)c34)cccc2o1` stands “inactive”.
Turning to `Fc1ccc(Br)cc1`, the outcome was inactive.
The result for `C[Si](O[Si](C)(C)C)O[Si](C)(C)C` reads “inactive”.
For `CCCCCCOCCO`, the outcome was inactive.
`O=C(O)[C@H](O)[C@@H](O)[C@H](O)[C@H](O)CO`: the outcome was inactive.
For `CSCCC=O`, the result was inactive.
The result for `ON=C1CCCCC1` reads “inactive”; that for `CN(C)CCOCCN(C)C`, “inactive”; that for `C#C[C@]1(O)CC[C@H]2[C@@H]3CCC4=CC(=O)CC[C@@H]4[C@H]3CC[C@@]21C`, “inactive”.
Under `CC(C)(N)CO` stands “inactive”; under `CC(=O)CC(=O)Nc1ccccc1C`, “inactive”.
The result for `C=CCNC(N)=S` reads “inactive”; that for `CC(C)c1ccc(S(=O)(=O)O)cc1`, “inactive”.
As to `CCCCCCCCCC`, the outcome was inactive.
Turning to `C=C(C)C(=O)O[C@H]1C[C@@H]2CC[C@@]1(C)C2(C)C`, the result was inactive.
The result for `O=c1[nH]c(=O)n([C@H]2C[C@H](O)[C@@H](CO)O2)cc1Br` reads “inactive”; that for `CCCCCCCCCCCCOCCO`, “inactive”; that for `CCN(CC)CCCC(C)Nc1ccnc2cc(Cl)ccc12` (stereo not given), “inactive”.
With `CCCCOC(=O)COc1ccc(Cl)cc1Cl`, the outcome was inactive.
For the molecule `CCCCCC(N)=O`, the result was inactive.
`COc1ccc(NC(C)=O)cc1N`: the result was inactive.
The result for `C#CCN(C)Cc1ccccc1` reads “inactive”.
Regarding `CCC(O)OCCCOC` (stereo not given), the outcome was inactive.
The result for `Nc1ccccc1[N+](=O)[O-]` reads “inactive”; that for `O=c1[nH]c(=O)n([C@H]2CCCO2)cc1F`, “inactive”.
For the molecule `Cc1ccc2oc(=O)ccc2c1`, the outcome was inactive.
The result for `O=[N+]([O-])c1ccc(/C=C/c2ccc([N+](=O)[O-])cc2S(=O)(=O)O)c(S(=O)(=O)O)c1` reads “inactive”; that for `O=C(O)c1ccc2c(c1)C(=O)OC2=O`, “inactive”.
The result for `CCC(O)OC(O)CC` (stereo not given) reads “inactive”.
Under `CCCCCOC(C)=O` stands “inactive”; under `O=C(Oc1ccccc1)c1ccccc1`, “inactive”; under `CC(=O)c1ccccc1`, “inactive”.
As to `CCCCCC/C(C=O)=C\c1ccccc1`, the outcome was inactive.
Take `C[C@H]1C[C@@H]2[C@H]([C@@H](O)C[C@@]3(C)[C@H]2CC[C@]3(O)C(=O)CO)[C@@]2(C)C=CC(=O)C=C12`: the outcome was inactive.
For the molecule `CCc1cccc(C)c1N`, the result was inactive.
Regarding `CC(C)(C)[C@@H](O)[C@@H](Cc1ccc(Cl)cc1)n1cncn1`, the outcome was inactive.
The result for `OC[C@H]1O[C@@](CO)(O[C@H]2O[C@H](CO)[C@@H](O)[C@H](O)[C@H]2O)[C@@H](O)[C@@H]1O` reads “inactive”; that for `COc1ccc(Nc2ccccc2)c(C)c1`, “inactive”.
